Measurements taken from PubChem BioAssay (NCATS).
Records with an inconclusive call do not appear. The source made the active and inactive calls. Calls follow the shape of the dose curve; as a rule, active = well fitted curve in the direction sought with a large enough effect; inconclusive = small, poorly fitted or top-dose-only effect, or another doubt; inactive = no such curve, though single readings can be large; an effect the other way counts as inactive or inconclusive.

Experiment: qHTS for Inhibitors of Plasmodium falciparum (HB3) proliferation (AID 504318); also: nearly all actives have a fitted effect of over 60% in size
Conditions: P. falciparum HB3 in erythrocytes, SYBR Green DNA, 72 h; series mostly up to 7.21 µM
In short: (§1)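 Parasite growth measured as SYBR Green DNA fluorescence (ex 485, em 535 nm) after overnight lysis following 72 h culture at 37 °C, 0.3% parasitemia, 2.5% hematocrit. Values normalized against DMSO and 0.29 uM artemisinin controls, with plate-stack correction.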

Potency, inactive:
COc1cccc(-c2coc3ccc(Br)cc3c2=O)c1
COC(=O)CCC(=O)OC1(C)C(=O)C=C2C=C(C3CC3)N(Cc3ccc(OC)cc3)C=C2C1=O (centres undefined)
COc1ccc([C@]23Cc4cc(OC)c(OC)cc4[C@H](O2)c2c(cc(C)oc2=O)O3)cc1
O=c1oc2ccccc2c2c1[C@H]1O[C@](c3ccsc3)(Cc3ccccc31)O2
CC(=O)C1=C(C)N(Cc2ccccc2)C(=O)NC1CCc1ccccc1 (centres undefined)
CCN1C(N(C)CCOC)=NC(c2cccc(F)c2)C(C(=O)OC)=C1C (centres undefined)
CC1(OC(=O)c2ccc(Cl)nc2)C(=O)C=C2C=C(c3ccsc3)OC=C2C1=O (centres undefined)
O=C1C2=C(C(=O)c3ccccc31)[C@H]1O[C@](c3ccsc3)(Cc3c1ccc1ccccc31)O2
Cc1ccc2[nH]c3nc(CCCn4ccnc4-c4ccccc4)nnc3c2c1
COc1cccc([C@@H]2Oc3ccc(Br)cc3C(=O)[C@@H]2O)c1
COc1ccc(-c2nc3c(c4c2C[C@H](c2ccccc2)OC4)CN(C(=O)Nc2cccc(C#N)c2)CC3)c(C)c1
COC(=O)NC(c1ccccc1)c1c[nH]c2ccc(OC)cc12 (centres undefined)
COC(=O)CCC(=O)OC1(C)C(=O)C=C2C=C(C3CC3)OC=C2C1=O (centres undefined)
C[C@H]1C=CCC(=O)N[C@@H](c2ccc3ccccc3c2)[C@@H](C)C=CCC(=O)N[C@@H]1c1ccc2ccccc2c1
COC(=O)C1=C(C)N(CC2CC2)C(=O)NC1c1ccc(Br)cc1 (centres undefined)
COc1ccc(N2C(=O)N3[C@H](c4ccccc4)[C@@H](C)C[C@H]4c5ccccc5C[C@]43C2=O)cc1
N#Cc1ccc2c(c1)C[C@]1(CCCCN3C(=O)c4ccccc4C3=O)Oc3cc(-c4ccccc4)oc(=O)c3[C@H]2O1
CC(=O)OC[C@H]1O[C@H](CC=NO[C@@H](C)c2cn([C@H](CO)Cc3ccccc3)nn2)C=C[C@@H]1OC(C)=O
COc1ccc([C@]23Cc4ccccc4[C@H](O2)c2c(cc(-c4ccccc4)oc2=O)O3)cc1

Experiment: qHTS for Inhibitors of Plasmodium falciparum (CP250) proliferation (AID 504320)
Conditions: P. falciparum CP250 in erythrocytes, SYBR Green DNA, 72 h; series mostly up to 6.7 µM
In short: as §1

Potency, inactive:
COc1ccc2c(c1)c(CC(=O)NCc1ccc3c(c1)OCO3)c(C)n2C(=O)c1ccc(Cl)cc1
COc1cccc(-c2coc3ccc(Br)cc3c2=O)c1
COc1ccc([C@]23Cc4c(ccc5ccccc45)[C@H](O2)C2=C(CCCC2=O)O3)cc1
COc1cccc([C@@H](NC(=O)C(F)(F)F)[C@@H]2CCCC=C2c2ccccc2)c1
COC(=O)CCC(=O)OC1(C)C(=O)C=C2C=C(C3CC3)N(Cc3ccc(OC)cc3)C=C2C1=O (centres undefined)
COC(=O)C1=C(C(=O)OC)[C@@H]2N(C)c3ccccc3[C@@]23CCC(=O)N(Cc2ccc4c(c2)OCO4)C3=N1
COc1ccc([C@]23Cc4cc(OC)c(OC)cc4[C@H](O2)c2c(cc(C)oc2=O)O3)cc1
O=c1oc2ccccc2c2c1[C@H]1O[C@](c3ccsc3)(Cc3ccccc31)O2
CC(CCC(=O)OC[C@H]1O[C@H](C#Cc2ccccc2)C=C[C@H]1Oc1ccc(C)cc1)=NO[C@H](C)c1cn([C@@H]2COC[C@@H]2O)nn1
O=C1Nc2cccc(Br)c2[C@@]12O[C@H](COc1ccccc1)CC1=CCC[C@H]12
CC(=O)C1=C(C)N(Cc2ccccc2)C(=O)NC1CCc1ccccc1 (centres undefined)
CC1=CC[C@@H](COc2ccccc2)O[C@@]2(C1)C(=O)N(CC1CC1)c1ccccc12
C#CCOCC#CC[C@@]1(C(=O)OC)C=C[C@@H](C)[C@H](c2ccccc2Br)N1C(=O)C(F)(F)F
CCN1C(N(C)CCOC)=NC(c2cccc(F)c2)C(C(=O)OC)=C1C (centres undefined)
CC1(OC(=O)c2ccc(Cl)nc2)C(=O)C=C2C=C(c3ccsc3)OC=C2C1=O (centres undefined)
COc1cc2c(c(OC)c1OC)[C@@]1(c3ccccc3)CCCC[C@H]1[C@@H]2NC(=O)C(F)(F)F
CC(=O)O[C@@H]1C(CO[Si](C)(C)C(C)(C)C)=C(Br)C(=O)[C@@H]2O[C@]12C
C#CCCCON=C1C[C@@H](O)[C@H](O)[C@H]2[C@@H]3C(=O)N(Cc4ccc5c(c4)OCO5)C(=O)[C@@H]3CC[C@@H]12
O=C1C2=C(C(=O)c3ccccc31)[C@H]1O[C@](c3ccsc3)(Cc3c1ccc1ccccc31)O2
Cc1ccc2[nH]c3nc(CCCn4ccnc4-c4ccccc4)nnc3c2c1
CC12C=C(C=Cc3ccccc3)C(C)(C1)C(c1ccccc1)CC2=O (centres undefined)
COc1cccc([C@@H]2Oc3ccc(Br)cc3C(=O)[C@@H]2O)c1
CC1=C[C@@H](COCc2ccccc2)O[C@@]2(C1)C(=O)Nc1cccc(Br)c12
COc1ccc(-c2nc3c(c4c2C[C@H](c2ccccc2)OC4)CN(C(=O)Nc2cccc(C#N)c2)CC3)c(C)c1
COC(=O)NC(c1ccccc1)c1c[nH]c2ccc(OC)cc12 (centres undefined)
C=C(C)C[C@@]1(c2ccccc2)Oc2ccccc2C2=NCCN=C21
COC(=O)CCC(=O)OC1(C)C(=O)C=C2C=C(C3CC3)OC=C2C1=O (centres undefined)
C[C@H]1C=CCC(=O)N[C@@H](c2ccc3ccccc3c2)[C@@H](C)C=CCC(=O)N[C@@H]1c1ccc2ccccc2c1
COC(=O)C1=C(C)N(CC2CC2)C(=O)NC1c1ccc(Br)cc1 (centres undefined)
C[C@@H]1C=CCC(=O)N2[C@H](CC(=O)N[C@@H]1c1ccccc1)C[C@@H](C)[C@@H]2c1ccccc1
C[C@H]1CC[C@H]2C(=O)N(Cc3ccccc3)C[C@@H](O)CN2[C@H]1c1cccc(Br)c1
COc1ccc(N2C(=O)N3[C@H](c4ccccc4)[C@@H](C)C[C@H]4c5ccccc5C[C@]43C2=O)cc1
N#Cc1ccc2c(c1)C[C@]1(CCCCN3C(=O)c4ccccc4C3=O)Oc3cc(-c4ccccc4)oc(=O)c3[C@H]2O1
CCc1cc2c(nc1CC)CCN(CCC(C)=NO[C@@H]1O[C@H](COC(C)=O)[C@@H](OC(C)=O)[C@H](OC(C)=O)[C@@H]1OC(C)=O)C2
COC(=O)C1=C(C)N(CC2CC2)C(=O)NC1CCc1ccccc1 (centres undefined)
CC(=O)OC[C@H]1O[C@H](CC=NO[C@@H](C)c2cn([C@H](CO)Cc3ccccc3)nn2)C=C[C@@H]1OC(C)=O
CC(CCN1CCCc2nc(C)c(C)cc21)=NOC[C@@H](O)COCc1ccco1
COC(=O)C1=C(C(=O)OC)[C@@H]2N(C)c3ccc(OC)cc3[C@@]23C[C@@H](C(=O)OC)N(C(=O)N2CCNC2=O)C3=N1
CC1=CC[C@@H](C)O[C@@]2(C1)C(=O)N(Cc1ccc(F)cc1)c1ccccc12
COc1ccc([C@]23Cc4ccccc4[C@H](O2)c2c(cc(-c4ccccc4)oc2=O)O3)cc1
